This note sets out measurements from PubChem BioAssay (NCATS).

Assay [1] has as its target Estrogen receptor (Homo sapiens) (UniProt P03372). Nature of the assay: qHTS assay for small molecule agonists of estrogen receptor alpha signaling (AID 588514; calls by dose curve;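 also: 0% = vehicle only and 100% = reference agonist; nearly all actives have a fitted effect of over 70% in size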). Summed up: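 Efficacy is expressed against 20 nM 17-beta-estradiol (100%) and DMSO basal (0%); EC50 from Hill equation. Assay: beta-lactamase reporter in ER-alpha-UAS-bla HEK 293 cells, 18 h compound incubation, CCF4 detection.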
In general terms: Quantitative high-throughput screening tests each substance at several concentrations.

The nature of assay [2]: qHTS assay for small molecule antagonists of peroxisome proliferator-activated receptor delta signaling (AID 588535; active = well fitted inhibition curve with a large enough effect in the signal ratio, with a control signal flat, not every such curve was filed as active; the % refers to the signal ratio;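 as to max response: cells co-treated with a PPAR-delta agonist as stimulator during compound exposure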). The conditions noted are these: HEK293T PPARd-UAS-bla, beta-lactamase FRET ratio, 18 h; 460 nm channel. Summed up:
(§1)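 Titrations were run on PPAR-delta-UAS-bla HEK293T cells in charcoal/dextran-stripped serum, incubated 18 h at 37 C. CCF4 fluorescence (460/530 nm) after 2 h RT; Hill equation yields IC50 and maximal response.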

Assay [3] concerns the target Peroxisome proliferator-activated receptor delta (Homo sapiens) (UniProt Q03181). The assay is described as above. The method, boiled down: as §1
The target of assay [4] is Vitamin D3 receptor (Homo sapiens) (UniProt P11473). Nature of the assay: qHTS assay for small molecule antagonists of vitamin D receptor signaling (AID 588541; calls by dose curve;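 also: receptor activated by calcitriol during compound treatment; series mostly up to about 77 µM; % is scaled to controls: 0 for no effect and ±100 for the full control effect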). The method, boiled down: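 Antagonist-mode beta-lactamase reporter assay: HEK293T VDR-UAS-bla cells were exposed to titrated compound alongside 1-alpha,25-dihydroxyvitamin D3 at 3 nM final for 16 h. Values were normalized to the 50 nM agonist control and DMSO basal, with IC50 and efficacy from Hill equation fits.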

The target of assay [5] is Thyroid hormone receptor beta (Homo sapiens) (UniProt P10828). Kind of assay: qHTS assay for small molecule agonists of thyroid hormone receptor beta signaling (AID 588545; calls by dose curve). The method, boiled down: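 In this cell-based screen, titrated compounds act on HEK 293 cells held in medium with 2% charcoal/dextran FBS, NEAA and pyruvate for 18 hrs at 37 C. Responses are expressed relative to T3 (10 nM) as 100% and basal DMSO as 0%.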

Assay [6] shares this target. Nature of the assay: qHTS assay for small molecule antagonists of thyroid hormone receptor beta signaling (AID 588547; active = well fitted inhibition curve with a large enough effect in the signal ratio, with a control signal flat, not every such curve was filed as active; the % refers to the signal ratio;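 also: cells stimulated with 0.4 nM T3 agonist during compound exposure; series mostly up to about 77 µM; % is scaled to controls: 0 for no effect and ±100 for the full control effect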). The conditions noted are these: TR-UAS-bla HEK293, beta-lactamase ratio, antagonist mode, 18 h. The method, boiled down: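 Inhibition of T3-driven (0.4nM final) beta-lactamase reporter activity was measured over 0.59 nM to 92 uM compound after 18 h at 37 C. The cells were GripTite HEK293 TR-UAS-bla in charcoal/dextran-stripped serum, with CCF4 ratio read-out and IC50 from Hill fits.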

The nature of assay [7]: qHTS assay for small molecule activators of the p53 signaling pathway (AID 651743; active = well fitted activation curve with a large enough effect in the signal ratio, not every such curve was filed as active; the % refers to the signal ratio; also: series mostly up to about 92 µM; % of control where 0% means no effect). The conditions noted are these: HCT-116 p53RE-bla, beta-lactamase FRET ratio, 16 h; activation: stronger effect = higher value. The method, boiled down: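 After 16 hours compound treatment at 37 C, HCT-116 cells stably expressing p53RE-driven beta-lactamase were loaded with LiveBLAzer B/G FRET substrate for 2 hours at room temperature. Fluorescence intensity served as the p53 activation read-out.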

Assay [8] is described as follows: qHTS assay for environmental chemicals that activate the Aryl hydrocarbon Receptor (AhR) signaling pathway (AID 651777). Also: % of control where 0% means no effect; nearly all actives have a fitted effect of over 15% in size. The conditions noted are these: 1A2-DRE human hepatoma cells, luciferase, 24 h; activation: stronger effect = higher value. The method, boiled down:
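Luminescence read-out: One-Glo added for 30 min at RT after 24 hr compound treatment (37 C, 5% CO2) of human hepatoma cells expressing a DRE/CYP1A2 promoter–luciferase reporter; increased signal indicates AhR activation.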

Assay [9] concerns the target Peroxisome proliferator-activated receptor alpha (Homo sapiens) (UniProt Q07869). Kind of assay: qHTS assay for small molecule agonists of the peroxisome proliferator-activated receptor alpha (PPARalpha) signaling pathway (AID 651778). Also: % of control where 0% means no effect. The conditions noted are these: PathHunter PPARalpha complementation, chemiluminescence, 6 h; max response: stronger effect = higher value. The method, boiled down: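 Chemiluminescence from complemented enzyme reported PPARalpha activation in cells after 6 hr of compound treatment at 37 C. The detection reagent was incubated for 60 min at room temperature, and compounds were scored as agonists.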

Assay [10] in a line: qHTS assay for small molecule agonists of the antioxidant response element (ARE) signaling pathway measured by Nrf2-dependant transcriptional activity (AID 720636; active = well fitted curve in the direction sought with a large enough effect in the repeat runs; an effect the other way counts as inactive or inconclusive;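 also: HepG2 cells with an ARE-driven luciferase reporter; % of control where 0% means no effect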). Summed up: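 HepG2 ARE-luc reporter line, 1% dialyzed FBS; 6 hr attachment at 37 C, compound pinned in, 16 hr at 37 C/5% CO2; ONE-Glo, 30 min RT, luminescence read.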
Assay [11] is described as follows: qHTS assay for small molecule agonists of the antioxidant response element (ARE) signaling pathway measured by Nrf2-dependant transcriptional activity - cell viability counter screen (AID 720653; active = well fitted curve in the direction sought with a large enough effect in the repeat runs; an effect the other way counts as inactive or inconclusive; also: % is scaled to controls: 0 for no effect and ±100 for the full control effect). The conditions noted are these: ARE-bla HepG2 viability, CellTiter-Glo ATP luminescence, 16 h; max response: stronger effect = lower value. The method, boiled down:
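Cytotoxicity counter screen: intracellular ATP quantified by CellTiter-Glo luminescence in the same ARE-bla HepG2 plates, after 16 h compound exposure and a 2 h beta-lactamase substrate step.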

Assay [12] can be described thus: qHTS assay for cell viability of HEK293 cells (AID 743288). Also: % is scaled to controls: 0 for no effect and ±100 for the full control effect; nearly all actives have a fitted effect of over 50% in size. The conditions noted are these: ATP luminescence (CellTiter-Glo), 18 h; max response: stronger effect = lower value. The method, boiled down: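 Quantitative high-throughput screen: compounds were pinned onto parental HEK293 cells (2,000 per well) after a minimum 5 h settling at 37 C, incubated 18 h at 37 C, and intracellular ATP measured by luciferase luminescence.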

Assay [13] in a line: qHTS assay for cell viability of the p53RE-bla HCT-116 cell line (AID 743292). Also: % is scaled to controls: 0 for no effect and ±100 for the full control effect; nearly all actives have a fitted effect of over 55% in size. Summed up:
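Luminescent ATP quantitation (CellTiter-Glo) served as the viability read-out; reagent was added after 16 h compound exposure at 37 C and read after 30 min at room temperature. Cells: p53RE-bla HCT-116, 4,000 per well.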

Assay [14] deals with Peroxisome proliferator-activated receptor gamma (Homo sapiens) (UniProt P37231). Nature of the assay: qHTS assay for small molecule agonists of peroxisome proliferator-activated receptor gamma signaling (AID 588536; active = well fitted curve in the direction sought with a large enough effect in the signal ratio, with a control signal flat, not every such curve was filed as active; the % refers to the signal ratio;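 also: 0% = DMSO basal wells and 100% = rosiglitazone at 2 µM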). Summed up: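 This is an agonist-mode beta-lactamase reporter assay in HEK293 PPAR-gamma-UAS-bla cells with 1% charcoal/dextran FBS. Compound titrations ran 16 h at 37 C before CCF4 detection. EC50 and efficacy are Hill fits scaled to 2 uM rosiglitazone (100%) and DMSO basal.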

Assay [15] can be described thus: qHTS assay for small molecule agonists of retinoid X receptor alpha signaling (AID 588544; calls by dose curve;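 as to activation: 0% = DMSO basal wells and 100% = reference agonist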). The conditions noted are these: HEK293T RXRa-UAS-bla, beta-lactamase reporter, 18 h; 530 nm emission.
In assay [16] the target is Retinoic acid receptor RXR-alpha (Homo sapiens) (UniProt P19793). The description is as above.
The nature of assay [17]: qHTS assay for small molecule antagonists of retinoid X receptor alpha signaling (AID 588546; active = well fitted inhibition curve with a large enough effect in the signal ratio, with a control signal flat, not every such curve was filed as active; the % refers to the signal ratio;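 also: cells stimulated with 9-cis-retinoic acid as agonist; % is scaled to controls: 0 for no effect and ±100 for the full control effect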). The conditions noted are these: HEK293T RXRa-UAS-bla, beta-lactamase ratio, antagonist mode; measured here: W530 green channel, cytotoxicity proxy. Summed up:
(§2)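 Beta-lactamase reporter inhibition, read as CCF4 fluorescence ratio (ex 405, em 460/530 nm) after 2 h at RT. HEK293T UAS-bla cells, 2500/well, were stimulated with 9-cis-RA at 500 or 100 nM final alongside test compound for 18 h at 37 C.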

Assay [18] deals with Retinoic acid receptor RXR-alpha (Homo sapiens) (UniProt P19793). Described as above. The conditions noted are these: HEK293T RXRa-UAS-bla, beta-lactamase ratio, antagonist mode. The method, boiled down: as §2
Assay [19] concerns the target Nuclear receptor subfamily 1 group I member 2 (Rattus norvegicus) (UniProt Q9R1A7). Kind of assay: qHTS assay for small molecule activators of the rat pregnane X receptor (rPXR) signaling pathway (AID 651751; call rule not given here; also: 0% is about no effect). The conditions noted are these: rPXR reporter cells, luciferase (One-Glo), 24 h.
Assay [20] can be described thus: qHTS assay for small molecule activators of the human pregnane X receptor (PXR) signaling pathway (AID 720659; call rule not given here; also: 0% is about no effect).

Inconclusive results are not listed. Calls of active or inactive are those of the source. Unless noted, calls follow the shape of the dose curve; as a rule, active = well fitted curve in the direction sought with a large enough effect; inconclusive = small, poorly fitted or top-dose-only effect, or another doubt; inactive = no such curve, though single readings can be large; an effect the other way counts as inactive or inconclusive.

Peroxisome proliferator-activated receptor alpha (Homo sapiens), sequence (Q07869 whole entry, looked up): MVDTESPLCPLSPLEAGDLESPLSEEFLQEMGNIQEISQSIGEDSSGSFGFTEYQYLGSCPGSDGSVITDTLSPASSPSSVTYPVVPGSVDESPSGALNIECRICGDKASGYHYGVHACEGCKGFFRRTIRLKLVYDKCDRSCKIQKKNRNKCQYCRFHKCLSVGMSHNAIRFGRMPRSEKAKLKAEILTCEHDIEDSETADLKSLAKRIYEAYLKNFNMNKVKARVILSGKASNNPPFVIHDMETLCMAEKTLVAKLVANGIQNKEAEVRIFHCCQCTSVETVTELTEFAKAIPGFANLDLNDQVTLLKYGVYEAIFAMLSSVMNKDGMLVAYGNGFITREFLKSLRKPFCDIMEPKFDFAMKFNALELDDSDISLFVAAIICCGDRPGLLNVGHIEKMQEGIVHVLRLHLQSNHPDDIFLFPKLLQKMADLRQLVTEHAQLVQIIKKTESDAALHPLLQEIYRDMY
Retinoic acid receptor RXR-alpha (Homo sapiens), sequence (P19793 whole entry, looked up): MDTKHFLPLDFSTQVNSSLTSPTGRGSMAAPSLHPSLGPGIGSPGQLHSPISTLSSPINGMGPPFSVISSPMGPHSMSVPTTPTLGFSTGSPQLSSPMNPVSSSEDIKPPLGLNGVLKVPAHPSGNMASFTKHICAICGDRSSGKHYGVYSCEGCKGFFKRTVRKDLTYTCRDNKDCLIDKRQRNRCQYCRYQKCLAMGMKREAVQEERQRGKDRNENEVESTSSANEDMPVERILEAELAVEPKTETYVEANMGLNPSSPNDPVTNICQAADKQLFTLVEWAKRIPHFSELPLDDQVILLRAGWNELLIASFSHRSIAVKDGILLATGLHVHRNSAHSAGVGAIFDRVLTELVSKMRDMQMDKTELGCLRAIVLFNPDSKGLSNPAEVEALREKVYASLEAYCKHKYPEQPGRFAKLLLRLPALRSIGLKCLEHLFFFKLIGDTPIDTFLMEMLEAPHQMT
Thyroid hormone receptor beta (Homo sapiens), sequence (P10828 whole entry, looked up): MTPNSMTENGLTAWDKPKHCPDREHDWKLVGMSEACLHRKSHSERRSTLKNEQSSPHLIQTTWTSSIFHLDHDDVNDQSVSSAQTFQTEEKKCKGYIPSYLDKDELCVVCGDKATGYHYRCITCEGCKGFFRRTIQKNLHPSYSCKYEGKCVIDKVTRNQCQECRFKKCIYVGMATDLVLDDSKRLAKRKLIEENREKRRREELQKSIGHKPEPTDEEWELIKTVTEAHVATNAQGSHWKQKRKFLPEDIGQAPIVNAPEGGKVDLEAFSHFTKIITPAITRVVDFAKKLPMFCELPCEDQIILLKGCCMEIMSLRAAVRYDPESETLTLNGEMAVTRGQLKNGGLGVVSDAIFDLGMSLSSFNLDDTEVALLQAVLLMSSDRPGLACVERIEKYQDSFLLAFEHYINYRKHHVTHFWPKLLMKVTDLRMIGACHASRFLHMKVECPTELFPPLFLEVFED
Nuclear receptor subfamily 1 group I member 2 (Rattus norvegicus), sequence (Q9R1A7 whole entry, looked up): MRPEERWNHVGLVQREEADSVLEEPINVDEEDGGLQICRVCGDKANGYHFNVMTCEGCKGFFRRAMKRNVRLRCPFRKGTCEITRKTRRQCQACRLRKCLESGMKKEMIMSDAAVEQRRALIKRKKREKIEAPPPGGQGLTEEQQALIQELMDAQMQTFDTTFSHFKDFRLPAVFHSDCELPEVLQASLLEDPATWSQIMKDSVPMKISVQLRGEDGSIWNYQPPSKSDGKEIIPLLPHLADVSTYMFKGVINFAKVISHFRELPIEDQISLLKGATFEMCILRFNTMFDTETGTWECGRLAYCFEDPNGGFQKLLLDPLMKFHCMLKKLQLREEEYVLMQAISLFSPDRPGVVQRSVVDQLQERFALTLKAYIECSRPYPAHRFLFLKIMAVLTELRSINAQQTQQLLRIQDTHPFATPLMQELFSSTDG
Peroxisome proliferator-activated receptor gamma (Homo sapiens), sequence (P37231 whole entry, looked up): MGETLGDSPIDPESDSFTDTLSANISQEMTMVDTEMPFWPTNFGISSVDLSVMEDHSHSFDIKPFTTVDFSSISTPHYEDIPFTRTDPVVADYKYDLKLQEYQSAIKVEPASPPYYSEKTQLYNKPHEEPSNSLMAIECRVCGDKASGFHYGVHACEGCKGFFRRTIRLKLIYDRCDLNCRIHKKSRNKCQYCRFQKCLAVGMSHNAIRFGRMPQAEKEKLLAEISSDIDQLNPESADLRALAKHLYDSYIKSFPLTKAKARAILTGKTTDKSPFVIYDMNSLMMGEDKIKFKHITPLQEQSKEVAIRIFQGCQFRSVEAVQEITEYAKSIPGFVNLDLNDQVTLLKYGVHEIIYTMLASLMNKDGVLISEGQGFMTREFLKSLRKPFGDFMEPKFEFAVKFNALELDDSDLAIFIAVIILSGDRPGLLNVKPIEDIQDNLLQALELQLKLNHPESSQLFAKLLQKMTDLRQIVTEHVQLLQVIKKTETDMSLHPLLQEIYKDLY
Peroxisome proliferator-activated receptor delta (Homo sapiens), sequence (Q03181 whole entry, looked up): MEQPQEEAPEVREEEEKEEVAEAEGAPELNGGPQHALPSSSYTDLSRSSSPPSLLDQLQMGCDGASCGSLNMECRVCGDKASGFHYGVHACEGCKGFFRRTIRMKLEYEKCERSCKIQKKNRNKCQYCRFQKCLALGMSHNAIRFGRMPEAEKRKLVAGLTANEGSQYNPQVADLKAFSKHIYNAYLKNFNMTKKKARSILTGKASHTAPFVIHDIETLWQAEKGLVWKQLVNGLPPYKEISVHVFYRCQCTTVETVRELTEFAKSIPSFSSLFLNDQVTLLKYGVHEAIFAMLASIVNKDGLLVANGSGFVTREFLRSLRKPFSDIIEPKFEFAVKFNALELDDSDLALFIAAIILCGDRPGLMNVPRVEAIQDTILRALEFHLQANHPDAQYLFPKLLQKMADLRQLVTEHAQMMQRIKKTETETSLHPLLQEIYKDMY
Vitamin D3 receptor (Homo sapiens), sequence (P11473 whole entry, looked up): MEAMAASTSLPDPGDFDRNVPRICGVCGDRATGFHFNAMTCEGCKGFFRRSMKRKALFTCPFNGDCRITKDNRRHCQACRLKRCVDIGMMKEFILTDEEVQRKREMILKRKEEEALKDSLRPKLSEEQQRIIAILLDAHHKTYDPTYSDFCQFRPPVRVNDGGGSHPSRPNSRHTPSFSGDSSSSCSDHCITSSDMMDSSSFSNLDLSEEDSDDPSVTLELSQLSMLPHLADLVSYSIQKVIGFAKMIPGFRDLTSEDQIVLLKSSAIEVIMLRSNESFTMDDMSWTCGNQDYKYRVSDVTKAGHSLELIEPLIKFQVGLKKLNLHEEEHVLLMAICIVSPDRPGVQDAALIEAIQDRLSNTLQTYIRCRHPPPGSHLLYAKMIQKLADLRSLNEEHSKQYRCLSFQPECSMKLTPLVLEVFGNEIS
Estrogen receptor (Homo sapiens), sequence (P03372 whole entry, looked up): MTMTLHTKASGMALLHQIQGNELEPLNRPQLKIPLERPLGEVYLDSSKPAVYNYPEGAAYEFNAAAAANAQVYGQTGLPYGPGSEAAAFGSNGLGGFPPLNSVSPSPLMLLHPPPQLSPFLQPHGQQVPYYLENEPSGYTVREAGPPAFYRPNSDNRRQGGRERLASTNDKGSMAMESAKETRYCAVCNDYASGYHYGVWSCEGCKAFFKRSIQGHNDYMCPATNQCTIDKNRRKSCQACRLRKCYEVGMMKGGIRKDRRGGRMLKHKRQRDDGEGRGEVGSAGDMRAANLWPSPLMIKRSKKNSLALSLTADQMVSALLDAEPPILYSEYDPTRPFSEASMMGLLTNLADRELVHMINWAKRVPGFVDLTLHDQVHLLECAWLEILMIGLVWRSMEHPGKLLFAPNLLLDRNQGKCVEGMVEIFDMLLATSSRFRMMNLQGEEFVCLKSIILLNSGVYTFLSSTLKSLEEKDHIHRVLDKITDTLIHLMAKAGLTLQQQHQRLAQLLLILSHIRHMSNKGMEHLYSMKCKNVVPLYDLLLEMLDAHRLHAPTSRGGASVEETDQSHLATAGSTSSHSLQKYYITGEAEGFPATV

As to `O=S(c1ccc(Cl)cc1)c1cc(Cl)c(Cl)cc1Cl` (configuration not stated), the Potency result in assay [1], in [3], in assay [4], in [5], in [10] and in assay [13] was “inactive” in each case. In addition, the max response in assay [2] was 14.8%; in assay [9], -1.31% (inactive); in assay [11] it was -25.7% (inactive); in assay [12], -14.5% (inactive). The activity change % (negative = inhibition) in assay [6] is -2.9% (inactive). In addition, the results for the activation in assay [7] and in [8] were 3.87% (inactive) and 0.902% (inactive), respectively.
As for `CCSC(=O)N(CC(C)C)CC(C)C`, the Potency entry in [1], in [3], in assay [4], in assay [16], in assay [5] and in [10] was “inactive” in each case. The Potency entry in [13] was “inactive”. For the same molecule, the max response in assay [2] was -16.2%; in [15] it was -8.61%; in [17], -7.79%; in assay [18] it was -2.54% (inactive); in [11] it was -3.63% (inactive); in [12] it was -1.7% (inactive). Also, in [19], the max response was 2.63% (inactive). Besides, the result in assay [14] and in assay [20] was inactive. Further, the activation is -3.92% (inactive) in assay [7] and 0.255% (inactive) in assay [8].
Take `C=C(C)C(=O)OCCCCCCCCCCCC`: the Potency result in assay [1], in assay [3], in assay [4], in [10] and in assay [13] was “inactive” in each case. For the same molecule, the max response in assay [2] was -35.9%; in [15], -11.6%; in assay [17], -6.86%; in assay [18], 6.49% (inactive); in assay [11], 11.2% (inactive); in [12], -6.64% (inactive). For the same molecule, the max response in [19] is 1.96% (inactive). Further, the molecule was called inactive in [14] and in assay [20]. Moreover, the activity change % (negative = inhibition) in [6] is 0.53% (inactive). Further, the activation in assay [7] was 1.89% (inactive); in [8] it was 1.15% (inactive).
Turning to `O=C1CCCCCCCCCCC1`, the Potency result in assay [1], in assay [3], in assay [16], in assay [5], in [10] and in [13] was “inactive” throughout. The max response is 31.3% in assay [2]; -19.7% in assay [15]; -10.4% in [17]; 4.14% (inactive) in assay [18]; -0.988% (inactive) in assay [9]; -14.8% (inactive) in [11]. In addition, the max response is -4.39% (inactive) in assay [12] and 0.58% (inactive) in assay [19]. The result in assay [14] and in assay [20] was inactive. Further, the activity change % (negative = inhibition) in [6] is 4.81% (inactive). For the same molecule, the activation in assay [7] was -4.42% (inactive); in assay [8] it was 0.997% (inactive).
Regarding `CCCCC(CC)COP(=O)(O)OCC(CC)CCCC` (configuration not stated), the Potency result in assay [1], in [3], in [4], in assay [5], in assay [10] and in assay [13] was “inactive” in each case. In addition, the max response was -17.6% in assay [2]; -7.8% in [17]; -10.6% (inactive) in [18]; 10.3% (inactive) in assay [9]; -10.7% (inactive) in assay [11]; -5.86% (inactive) in assay [12]. Further, the max response in assay [19] is 0.935% (inactive). Also, the activity change % (negative = inhibition) in assay [6] was -4.02% (inactive). Also, the activation in [8] was -0.89% (inactive).
